1 sequence from article PMC7862700, “An all-to-all approach to the identification of sequence-specific readers for epigenetic DNA modifications on cytosine” can be followed below.

What all share (test): DAPPL (digital affinity profiling via proximity ligation, sequencing); 10 mM Tris-HCl pH 7.5, 50 mM NaCl, 1 mM DTT, 4% glycerol, room temperature, 30 min; GST-TFs on glutathione beads, 16-mer random dsDNA library, 0.1% formaldehyde crosslink after washing; high values mean tight binding
One assay addresses T1, FLI1 (Homo sapiens, UniProt Q01543 1-452).
T1 sequence: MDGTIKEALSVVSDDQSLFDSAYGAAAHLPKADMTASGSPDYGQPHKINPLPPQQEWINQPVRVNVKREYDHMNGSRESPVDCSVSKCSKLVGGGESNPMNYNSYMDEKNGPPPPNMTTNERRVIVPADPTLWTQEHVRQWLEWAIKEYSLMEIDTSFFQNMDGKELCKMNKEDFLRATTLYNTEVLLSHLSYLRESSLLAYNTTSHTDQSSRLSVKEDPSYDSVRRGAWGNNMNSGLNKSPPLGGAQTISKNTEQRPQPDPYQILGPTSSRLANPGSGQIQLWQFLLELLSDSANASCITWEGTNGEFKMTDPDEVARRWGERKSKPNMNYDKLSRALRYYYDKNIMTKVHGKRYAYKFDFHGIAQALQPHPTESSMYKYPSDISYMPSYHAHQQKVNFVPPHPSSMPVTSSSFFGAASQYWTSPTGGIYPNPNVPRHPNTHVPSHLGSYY
The settings on record: protein: recombinant; tags: N-terminal GST; dsDNA, one strand shown. In outline:
(§1)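 Pools were built from human transcription factors expressed in yeast as GST fusions, captured on glutathione beads and DNA-barcoded, along with a tag-only sample. Incubation with 200 nmole of a 16-mer random double-stranded DNA library lasted 30 min at room temperature in Tris/NaCl/DTT/glycerol buffer, and was followed by washing, 0.1% formaldehyde crosslinking, proximity ligation, PCR amplification and Illumina NextSeq500 sequencing. Binding signal is the quotient of each hexamer's read frequency for a factor and its frequency for the tag-only sample.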

The target in a further assay is T2, ELK1 (Homo sapiens, UniProt P19419 1-428).
T2 sequence: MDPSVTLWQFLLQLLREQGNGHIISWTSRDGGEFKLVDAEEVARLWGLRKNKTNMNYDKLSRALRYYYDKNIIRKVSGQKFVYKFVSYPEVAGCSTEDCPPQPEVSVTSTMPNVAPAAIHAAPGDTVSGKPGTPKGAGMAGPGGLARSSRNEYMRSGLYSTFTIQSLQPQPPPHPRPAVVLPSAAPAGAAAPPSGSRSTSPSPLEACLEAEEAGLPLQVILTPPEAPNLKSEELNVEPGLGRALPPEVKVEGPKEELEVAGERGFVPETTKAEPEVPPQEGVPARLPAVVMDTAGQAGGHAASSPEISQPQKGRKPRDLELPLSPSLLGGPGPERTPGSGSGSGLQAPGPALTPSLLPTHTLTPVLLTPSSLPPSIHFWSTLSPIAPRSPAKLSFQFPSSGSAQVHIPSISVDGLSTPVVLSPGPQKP
The settings on record: protein: recombinant; tags: N-terminal GST; dsDNA, one strand shown. In outline: as §1

The next assay deals with T3, GABPA (Homo sapiens, UniProt Q06546 1-454).
T3 sequence: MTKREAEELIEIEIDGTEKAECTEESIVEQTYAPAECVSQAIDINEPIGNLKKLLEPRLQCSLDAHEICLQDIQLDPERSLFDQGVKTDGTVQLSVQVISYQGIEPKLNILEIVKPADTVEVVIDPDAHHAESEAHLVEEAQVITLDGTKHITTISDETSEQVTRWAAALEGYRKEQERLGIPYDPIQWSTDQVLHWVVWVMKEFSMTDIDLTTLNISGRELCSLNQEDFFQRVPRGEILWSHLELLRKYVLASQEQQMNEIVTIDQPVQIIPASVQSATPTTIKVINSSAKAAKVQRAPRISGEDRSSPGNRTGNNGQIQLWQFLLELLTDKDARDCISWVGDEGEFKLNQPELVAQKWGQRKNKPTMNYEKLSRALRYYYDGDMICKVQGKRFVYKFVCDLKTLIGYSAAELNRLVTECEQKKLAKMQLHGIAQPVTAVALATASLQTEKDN
As to conditions: protein: recombinant; tags: N-terminal GST; dsDNA, one strand shown. The essentials:
as §1

The target in the next assay is T4, ERG (Homo sapiens, UniProt P11308 1-479).
T4 sequence: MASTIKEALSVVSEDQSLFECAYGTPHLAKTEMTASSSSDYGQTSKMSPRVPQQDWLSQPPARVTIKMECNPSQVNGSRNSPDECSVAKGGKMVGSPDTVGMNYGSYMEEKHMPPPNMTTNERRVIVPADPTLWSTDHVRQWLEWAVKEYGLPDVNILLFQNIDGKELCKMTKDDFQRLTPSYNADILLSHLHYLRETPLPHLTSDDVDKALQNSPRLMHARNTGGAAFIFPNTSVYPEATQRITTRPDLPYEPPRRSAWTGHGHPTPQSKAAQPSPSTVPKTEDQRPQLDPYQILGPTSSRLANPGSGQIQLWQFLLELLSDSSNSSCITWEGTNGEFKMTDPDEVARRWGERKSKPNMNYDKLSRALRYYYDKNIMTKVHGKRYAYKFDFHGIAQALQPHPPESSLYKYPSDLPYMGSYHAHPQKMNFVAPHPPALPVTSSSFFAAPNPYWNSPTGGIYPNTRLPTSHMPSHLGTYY
The settings on record: protein: recombinant; tags: N-terminal GST; dsDNA, one strand shown. In outline: as §1

The next assay concerns the target ELF1 (Homo sapiens, UniProt P32519 1-619). As to conditions: protein: recombinant; tags: N-terminal GST; dsDNA, one strand shown. The essentials: as §1
For another assay, the target named is T5, EHF (Homo sapiens, UniProt Q9NZC4 1-300).
T5 sequence: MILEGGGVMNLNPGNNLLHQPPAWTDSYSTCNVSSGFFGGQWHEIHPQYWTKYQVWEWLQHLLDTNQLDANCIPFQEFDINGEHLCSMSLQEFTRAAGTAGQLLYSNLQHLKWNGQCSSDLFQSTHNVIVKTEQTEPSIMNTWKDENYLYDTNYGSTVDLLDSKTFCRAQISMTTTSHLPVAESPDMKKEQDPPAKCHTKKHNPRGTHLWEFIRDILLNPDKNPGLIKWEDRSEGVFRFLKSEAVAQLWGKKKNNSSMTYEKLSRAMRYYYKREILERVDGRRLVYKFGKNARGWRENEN
As to conditions: protein: recombinant; tags: N-terminal GST; dsDNA, one strand shown. In outline: as §1

The target in another assay is SPI1 (Homo sapiens, UniProt P17947 1-270). The settings on record: protein: recombinant; tags: N-terminal GST; dsDNA, one strand shown. In outline: as §1
A further assay deals with SPIB (Homo sapiens, UniProt Q01892 1-262). As to conditions: protein: recombinant; tags: N-terminal GST; dsDNA, one strand shown. The essentials: as §1
The target of the next assay is T6, ELK3 (Homo sapiens, UniProt P41970 1-407).
T6 sequence: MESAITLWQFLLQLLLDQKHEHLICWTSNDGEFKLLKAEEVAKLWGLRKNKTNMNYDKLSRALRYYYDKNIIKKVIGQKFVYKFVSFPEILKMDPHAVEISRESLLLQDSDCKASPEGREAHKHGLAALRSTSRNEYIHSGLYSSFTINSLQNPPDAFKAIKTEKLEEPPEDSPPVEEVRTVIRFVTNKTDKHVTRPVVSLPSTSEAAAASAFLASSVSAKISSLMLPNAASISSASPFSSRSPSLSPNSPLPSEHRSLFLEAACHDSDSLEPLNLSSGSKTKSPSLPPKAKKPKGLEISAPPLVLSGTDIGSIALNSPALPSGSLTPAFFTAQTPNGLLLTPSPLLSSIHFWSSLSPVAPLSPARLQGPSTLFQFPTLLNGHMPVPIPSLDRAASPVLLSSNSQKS
As to conditions: protein: recombinant; tags: N-terminal GST; dsDNA, one strand shown. In outline:
as §1

The next assay addresses T7, FEV (Homo sapiens, UniProt Q99581 1-238).
T7 sequence: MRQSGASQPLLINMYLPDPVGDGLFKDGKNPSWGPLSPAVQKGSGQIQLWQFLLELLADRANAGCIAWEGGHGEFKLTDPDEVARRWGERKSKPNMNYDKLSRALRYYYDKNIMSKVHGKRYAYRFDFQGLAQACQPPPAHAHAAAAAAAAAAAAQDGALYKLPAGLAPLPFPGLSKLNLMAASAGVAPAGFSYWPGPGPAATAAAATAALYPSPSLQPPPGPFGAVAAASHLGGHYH
As to conditions: protein: recombinant; tags: N-terminal GST; dsDNA, one strand shown. In outline: as §1

Another assay deals with ETV5 (Homo sapiens, UniProt P41161 1-510). The settings on record: protein: recombinant; tags: N-terminal GST; dsDNA, one strand shown. In outline: as §1
Another assay concerns the target HSF1 (Homo sapiens, UniProt Q00613 1-529). The settings on record: protein: recombinant; tags: N-terminal GST; chain copies: 3; dsDNA, one strand shown. The essentials:
as §1

In the next assay the target is T8, SPIC (Homo sapiens, UniProt Q8N5J4 1-248).
T8 sequence: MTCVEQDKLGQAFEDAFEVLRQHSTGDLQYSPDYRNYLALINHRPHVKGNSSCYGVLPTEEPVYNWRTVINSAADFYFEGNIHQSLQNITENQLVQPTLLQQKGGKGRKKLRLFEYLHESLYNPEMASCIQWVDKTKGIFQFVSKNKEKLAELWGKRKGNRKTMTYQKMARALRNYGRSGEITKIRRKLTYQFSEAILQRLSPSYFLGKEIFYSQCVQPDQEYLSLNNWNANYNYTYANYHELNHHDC
The settings on record: protein: recombinant; tags: N-terminal GST; dsDNA, one strand shown. In outline:
as §1

The target of the next assay is ELF4 (Homo sapiens, UniProt Q99607 1-663). As to conditions: protein: recombinant; tags: N-terminal GST; dsDNA, one strand shown. The essentials:
as §1

For a further assay, the target named is T9, ELK4 (Homo sapiens, UniProt P28324-2 1-405).
T9 sequence: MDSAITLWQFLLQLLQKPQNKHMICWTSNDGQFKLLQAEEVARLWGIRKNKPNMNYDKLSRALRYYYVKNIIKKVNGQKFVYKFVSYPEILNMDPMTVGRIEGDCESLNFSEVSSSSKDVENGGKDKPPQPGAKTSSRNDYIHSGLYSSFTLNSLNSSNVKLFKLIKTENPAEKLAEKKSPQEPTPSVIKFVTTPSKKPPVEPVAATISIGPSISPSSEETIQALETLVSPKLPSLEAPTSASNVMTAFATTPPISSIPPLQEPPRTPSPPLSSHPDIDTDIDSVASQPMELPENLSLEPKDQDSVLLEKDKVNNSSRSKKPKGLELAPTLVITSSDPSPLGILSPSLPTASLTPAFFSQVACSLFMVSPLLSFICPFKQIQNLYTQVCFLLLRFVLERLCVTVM
As to conditions: protein: recombinant; tags: N-terminal GST; dsDNA, one strand shown. In outline: as §1

The next assay addresses T10, ETV2 (Homo sapiens, UniProt O00321 1-342).
T10 sequence: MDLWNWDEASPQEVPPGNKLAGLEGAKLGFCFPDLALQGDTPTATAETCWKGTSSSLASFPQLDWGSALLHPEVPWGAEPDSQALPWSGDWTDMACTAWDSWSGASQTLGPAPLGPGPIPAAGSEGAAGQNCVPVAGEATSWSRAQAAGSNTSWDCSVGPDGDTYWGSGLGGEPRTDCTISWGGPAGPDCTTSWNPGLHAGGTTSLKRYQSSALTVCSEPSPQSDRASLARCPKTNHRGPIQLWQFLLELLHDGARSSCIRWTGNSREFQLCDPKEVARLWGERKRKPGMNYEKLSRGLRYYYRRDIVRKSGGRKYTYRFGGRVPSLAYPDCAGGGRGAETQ
As to conditions: protein: recombinant; tags: N-terminal GST; dsDNA, one strand shown. The essentials: as §1

The target in a further assay is T11, ELF3 (Homo sapiens, UniProt P78545 1-371).
T11 sequence: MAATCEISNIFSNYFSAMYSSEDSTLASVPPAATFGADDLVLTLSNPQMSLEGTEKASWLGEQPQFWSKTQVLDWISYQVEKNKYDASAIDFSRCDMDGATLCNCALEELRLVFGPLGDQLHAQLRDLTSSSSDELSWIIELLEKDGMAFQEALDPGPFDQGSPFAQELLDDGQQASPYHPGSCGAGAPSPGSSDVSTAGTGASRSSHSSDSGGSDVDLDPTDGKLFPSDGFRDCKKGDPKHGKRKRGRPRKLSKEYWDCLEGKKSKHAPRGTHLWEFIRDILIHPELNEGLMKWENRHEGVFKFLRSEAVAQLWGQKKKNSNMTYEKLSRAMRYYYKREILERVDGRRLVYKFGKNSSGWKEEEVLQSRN
As to conditions: protein: recombinant; tags: N-terminal GST; dsDNA, one strand shown. The essentials:
as §1

For another assay, the target named is CRX (Homo sapiens, UniProt O43186 1-299). The settings on record: protein: recombinant; tags: N-terminal GST; dsDNA, one strand shown. The essentials:
as §1

The target in another assay is ETV1 (Homo sapiens, UniProt P50549 1-477). The settings on record: protein: recombinant; tags: N-terminal GST; dsDNA, one strand shown. The essentials:
as §1

Chain of ETV1 (P50549 whole entry): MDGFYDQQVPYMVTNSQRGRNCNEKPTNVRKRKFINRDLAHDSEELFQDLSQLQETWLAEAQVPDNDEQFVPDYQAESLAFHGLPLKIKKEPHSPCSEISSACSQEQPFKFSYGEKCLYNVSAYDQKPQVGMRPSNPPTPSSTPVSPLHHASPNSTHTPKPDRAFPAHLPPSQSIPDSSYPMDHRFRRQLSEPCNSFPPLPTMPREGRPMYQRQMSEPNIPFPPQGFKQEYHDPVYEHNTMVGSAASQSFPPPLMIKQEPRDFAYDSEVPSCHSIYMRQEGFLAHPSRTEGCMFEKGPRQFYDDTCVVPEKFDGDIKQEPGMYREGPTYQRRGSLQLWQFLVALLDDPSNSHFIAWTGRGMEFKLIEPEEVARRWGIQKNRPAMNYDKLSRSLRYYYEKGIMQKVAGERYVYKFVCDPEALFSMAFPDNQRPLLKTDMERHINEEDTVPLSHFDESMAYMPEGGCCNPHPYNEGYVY
Chain of ELF1 (P32519 whole entry): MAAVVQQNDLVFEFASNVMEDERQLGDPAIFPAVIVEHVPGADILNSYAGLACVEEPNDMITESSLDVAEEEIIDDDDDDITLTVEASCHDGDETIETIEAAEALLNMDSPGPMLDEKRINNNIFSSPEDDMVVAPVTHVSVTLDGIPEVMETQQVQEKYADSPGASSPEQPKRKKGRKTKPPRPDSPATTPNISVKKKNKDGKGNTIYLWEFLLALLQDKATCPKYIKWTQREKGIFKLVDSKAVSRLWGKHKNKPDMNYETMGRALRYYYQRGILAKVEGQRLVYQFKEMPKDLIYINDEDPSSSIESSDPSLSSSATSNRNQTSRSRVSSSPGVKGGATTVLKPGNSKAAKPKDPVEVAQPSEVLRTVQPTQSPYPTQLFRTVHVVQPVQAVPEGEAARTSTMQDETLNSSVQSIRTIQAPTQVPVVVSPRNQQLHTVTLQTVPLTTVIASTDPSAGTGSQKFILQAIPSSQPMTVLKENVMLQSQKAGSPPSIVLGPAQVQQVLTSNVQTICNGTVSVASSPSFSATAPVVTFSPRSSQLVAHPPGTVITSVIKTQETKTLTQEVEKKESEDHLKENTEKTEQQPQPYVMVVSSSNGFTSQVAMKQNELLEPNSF
Chain of HSF1 (Q00613 whole entry): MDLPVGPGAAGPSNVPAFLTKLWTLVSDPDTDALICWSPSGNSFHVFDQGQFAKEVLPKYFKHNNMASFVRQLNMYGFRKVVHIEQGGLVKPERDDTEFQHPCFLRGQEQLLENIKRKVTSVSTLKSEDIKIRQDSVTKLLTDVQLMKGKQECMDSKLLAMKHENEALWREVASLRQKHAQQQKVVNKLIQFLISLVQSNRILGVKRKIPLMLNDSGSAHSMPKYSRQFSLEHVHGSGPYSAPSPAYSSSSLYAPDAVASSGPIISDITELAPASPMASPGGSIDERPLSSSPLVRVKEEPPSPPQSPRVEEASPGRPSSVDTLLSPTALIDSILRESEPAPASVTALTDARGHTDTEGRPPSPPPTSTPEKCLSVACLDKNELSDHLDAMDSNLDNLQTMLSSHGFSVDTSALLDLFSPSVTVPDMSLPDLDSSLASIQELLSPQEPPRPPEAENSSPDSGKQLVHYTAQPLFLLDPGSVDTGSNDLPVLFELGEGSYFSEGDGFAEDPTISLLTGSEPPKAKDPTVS
Chain of ELF4 (Q99607 whole entry): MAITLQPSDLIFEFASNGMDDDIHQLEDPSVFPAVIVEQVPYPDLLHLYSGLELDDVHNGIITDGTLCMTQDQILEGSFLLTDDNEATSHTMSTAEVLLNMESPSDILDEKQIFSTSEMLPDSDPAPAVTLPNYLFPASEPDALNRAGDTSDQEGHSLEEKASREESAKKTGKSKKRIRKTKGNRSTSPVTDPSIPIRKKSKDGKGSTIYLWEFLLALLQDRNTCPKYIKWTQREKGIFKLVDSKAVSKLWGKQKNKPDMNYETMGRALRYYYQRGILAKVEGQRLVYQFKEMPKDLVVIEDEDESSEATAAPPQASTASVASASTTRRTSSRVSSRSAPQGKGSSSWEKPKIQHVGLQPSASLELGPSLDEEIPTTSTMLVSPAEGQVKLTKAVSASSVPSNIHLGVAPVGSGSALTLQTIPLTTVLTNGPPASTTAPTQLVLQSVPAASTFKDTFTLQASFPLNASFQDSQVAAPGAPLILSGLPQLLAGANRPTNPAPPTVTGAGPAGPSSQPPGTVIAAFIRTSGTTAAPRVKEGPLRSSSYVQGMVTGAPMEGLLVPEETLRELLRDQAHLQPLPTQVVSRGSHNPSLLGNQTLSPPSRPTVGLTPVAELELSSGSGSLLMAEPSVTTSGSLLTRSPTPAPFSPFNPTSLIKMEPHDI
Chain of ETV5 (P41161 whole entry): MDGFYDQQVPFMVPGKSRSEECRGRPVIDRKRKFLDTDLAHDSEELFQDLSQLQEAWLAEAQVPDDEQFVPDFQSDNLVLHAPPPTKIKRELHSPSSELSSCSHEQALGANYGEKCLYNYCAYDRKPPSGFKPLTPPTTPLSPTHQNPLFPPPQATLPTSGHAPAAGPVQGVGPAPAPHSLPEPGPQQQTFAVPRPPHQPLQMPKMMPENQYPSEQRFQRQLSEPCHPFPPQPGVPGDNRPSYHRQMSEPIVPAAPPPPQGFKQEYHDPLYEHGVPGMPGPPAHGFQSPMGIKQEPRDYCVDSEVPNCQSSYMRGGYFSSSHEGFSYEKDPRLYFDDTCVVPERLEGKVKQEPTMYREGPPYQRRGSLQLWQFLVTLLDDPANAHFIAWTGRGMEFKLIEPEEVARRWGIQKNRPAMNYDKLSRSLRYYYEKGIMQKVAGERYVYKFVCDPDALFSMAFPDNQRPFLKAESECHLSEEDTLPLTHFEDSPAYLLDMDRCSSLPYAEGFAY
Chain of SPIB (Q01892 whole entry): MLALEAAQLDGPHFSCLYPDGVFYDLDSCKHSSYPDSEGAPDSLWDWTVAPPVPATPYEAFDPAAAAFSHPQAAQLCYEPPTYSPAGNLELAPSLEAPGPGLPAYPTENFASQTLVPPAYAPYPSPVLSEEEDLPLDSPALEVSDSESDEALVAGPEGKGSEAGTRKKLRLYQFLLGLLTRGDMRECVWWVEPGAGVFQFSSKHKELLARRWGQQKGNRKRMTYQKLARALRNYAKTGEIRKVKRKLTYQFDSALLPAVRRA
Chain of CRX (O43186 whole entry): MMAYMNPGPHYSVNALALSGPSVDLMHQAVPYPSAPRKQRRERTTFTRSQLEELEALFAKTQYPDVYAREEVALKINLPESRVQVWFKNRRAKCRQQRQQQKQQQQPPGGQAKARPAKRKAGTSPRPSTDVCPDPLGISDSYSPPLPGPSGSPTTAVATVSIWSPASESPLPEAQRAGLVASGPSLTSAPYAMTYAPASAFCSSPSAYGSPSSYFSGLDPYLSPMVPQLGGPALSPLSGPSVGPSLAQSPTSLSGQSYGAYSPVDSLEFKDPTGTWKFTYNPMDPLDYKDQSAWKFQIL

On to TTATTA, for which the binding signal in the assay with FLI1 was 1.17 fold enrichment (6-mer frequency, TF over GST control); in the assay with ELK1, 1.05 fold enrichment (6-mer frequency, TF over GST control); with GABPA, 1.04 fold enrichment (6-mer frequency, TF over GST control); with ERG, 1.1 fold enrichment (6-mer frequency, TF over GST control); with ELF1, 1.1 fold enrichment (6-mer frequency, TF over GST control); in the assay with EHF, 1.14 fold enrichment (6-mer frequency, TF over GST control). The binding signal in the assay with SPI1 was 1.1 fold enrichment (6-mer frequency, TF over GST control); with SPIB it was 1.04 fold enrichment (6-mer frequency, TF over GST control); with ELK3 it was 1.2 fold enrichment (6-mer frequency, TF over GST control); in the assay with FEV, 1.09 fold enrichment (6-mer frequency, TF over GST control); with ETV5, 1.14 fold enrichment (6-mer frequency, TF over GST control); with HSF1 it was 1.75 fold enrichment (6-mer frequency, TF over GST control). For the same sequence, the binding signal was 1.31 fold enrichment (6-mer frequency, TF over GST control) with SPIC; 1.18 fold enrichment (6-mer frequency, TF over GST control) with ELF4; 1.03 fold enrichment (6-mer frequency, TF over GST control) with ELK4; 1.2 fold enrichment (6-mer frequency, TF over GST control) with ETV2; 1.09 fold enrichment (6-mer frequency, TF over GST control) in the assay with ELF3; 2.49 fold enrichment (6-mer frequency, TF over GST control) with CRX. For the same sequence, in the assay with ETV1, the binding signal was 1.11 fold enrichment (6-mer frequency, TF over GST control).
